We go through 63 molecules from PubChem BioAssay AID686979 (National Center for Advancing Translational Sciences (NCATS), 2013).

In all, about 420,000 compounds went through this assay and about 50,000 (12%) were called active. Where a call stands in place of a potency, no number is given. Inconclusive results (about 26%) are left out. This is one part of a sample in which actives are shown more often than they occur. Calls come from the whole dose curve; as a rule, active = well fitted inhibition curve with a large enough effect; inconclusive = small, poorly fitted or top-dose-only effect; inactive = flat fitted curve, though single readings scatter.
Potency is the fitted concentration of half-maximal effect.

The nature of this assay: qHTS for Inhibitors of human tyrosyl-DNA phosphodiesterase 1 (TDP1): qHTS in cells in presence of CPT. Note: nearly all actives have a fitted effect of over 55% in size. The following applies: chicken DT40 Tdp1-/-;hTDP1 cells + 20 nM CPT, ATP luminescence, 48 h; series mostly up to 46.2 µM. In outline: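 Cell growth measured by CellTiter-Glo luminescence after a minimum 48 h, 37 C compound exposure with 20 nM CPT in Tdp1-knockout DT40 cells stably expressing hTDP1, seeded 400/well; qHTS titration format.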
With `C[n+]1cccc(C(=O)O)c1`, the Potency result was “inactive”.
The result for `CC1(C)C/C(=N/Nc2ccc([N+](=O)[O-])cc2[N+](=O)[O-])C(C)(C)O1` reads “inactive”; that for `CC(C)(C)NC(=O)CN1CCC(NC(=O)C23CC4CC(CC(C4)C2)C3)CC1`, “inactive”.
Under `NS(=O)(=O)c1ccc(NC(=S)NNC(=O)c2cccs2)cc1` stands “inactive”; under `CCOC(=O)C1=NN(c2ccc(Cl)cc2)/C(=C/C2=NCCc3cc(OC)c(OC)cc32)S1`, “inactive”.
Under `O=C(Nc1cccc(-c2nc3ccccc3[nH]2)c1)c1ccc(C(=O)Nc2cccc(-c3nc4ccccc4[nH]3)c2)cc1` stands 18.4 µM (active); under `Cc1ccc(-c2csc(NC(=O)c3cnccn3)n2)cc1C`, “inactive”.
With `COc1ccc(/C=C(\NC(=O)c2ccc(OCC(C)C)cc2)C(=O)OCc2ccco2)cc1`, the Potency is 20.6 µM (active).
Under `COc1ccc(CCNC(=O)c2cc(-c3ccc4c(c3)OCO4)on2)cc1OC` stands “inactive”; under `COc1ccc(N2CCN(C(=S)Nc3ccc(S(N)(=O)=O)cc3)CC2)cc1`, “inactive”; under `COc1cc(N2C(=O)CSC2=S)cc(OC)c1OC`, “inactive”.
As for `Clc1ccc2nc(-c3ccccc3)nc(C(Cl)Cl)c2c1`, the Potency was 0.164 µM (active).
`CC(=O)OCC(C)n1c(=O)c2ccccc2n1C(C)=O` (stereo not drawn): the Potency result was “inactive”.
The result for `CCOC(=O)c1ccc2[nH]c3c(c2c1)CCCC3NC=O` (stereo not drawn) reads “inactive”.
The result for `Cc1cc(C)nc(SCC(=O)c2ccc(Cl)cc2)n1` reads “inactive”.
The result for `O=C(COc1ccccc1Cl)N1CCCCCCC1` reads “inactive”; that for `COc1ccc(Nc2ccc([N+](=O)[O-])cn2)cn1`, “inactive”.
For `Cc1cc(=O)oc2cc(NC(=O)C(C)Oc3ccccc3)ccc12` (stereo not drawn), the Potency result was “inactive”.
The result for `CCc1ccc2c(c1)C1(NN=C(c3ccccc3)S1)C(=O)N2` (stereo not drawn) reads 2.91 µM (active).
The result for `CCOC(=O)Cc1ccc(NC(=O)Nc2c[nH]c(=O)[nH]c2=O)cc1` reads “inactive”; that for `Cc1c(C(=O)NC2CCCCC2)oc2ccccc12`, “inactive”.
For `CCCCCCn1c(=O)n2n(c1=O)C[C@]1(OC(=O)NCc3ccc(OC)c(OC)c3)CN(S(=O)(=O)c3ccc(C)cc3)C[C@]1(O)C2`, the Potency was 23.1 µM (active).
Under `O=C1CCCC(O)=C1N=Nc1ccc2ncsc2c1` stands “inactive”.
Under `COC(=O)C1=C(O)/C(=C/c2ccc(OCC(=O)Nc3ccccc3)cc2)N=C1C` stands “inactive”; under `COc1ccc(C(C)=O)cc1CSc1nc2nc(C)cc(C)n2n1`, “inactive”.
The result for `Cc1cc2c(cc1C)C(c1cccc(OC(C)C)c1)CC(=O)N2` (stereo not drawn) reads 16.4 µM (active).
Take `Cc1ccn2c(=O)nc(SCC(=O)NCc3ccc(F)cc3)nc2c1`: the Potency result was “inactive”.
The result for `CCCC(O)(c1ccccc1)C(c1ccccc1)c1ccccn1` (stereo not drawn) reads “inactive”.
Under `COc1ccc(CNC(=O)C(=O)NCC2OCCN2C(=O)c2ccc(OC)cc2)cc1` (stereo not drawn) stands “inactive”; under `CCOC(=O)C1CCN(C(=O)Nc2cccc(OC)c2)CC1`, “inactive”.
The result for `O=C(O)/C=C/c1cn(Cc2ccccc2)nc1-c1cccs1` reads “inactive”; that for `Cn1cc(CCC(=O)NCc2ccc3c(c2)OCO3)c2ccccc21`, “inactive”.
Take `O=S(O)CNc1ccc(S(=O)(=O)c2ccc(NCS(=O)O)cc2)cc1`: the Potency result is “inactive”.
Under `Cc1nn(Cc2ccccc2)c(C)c1C(=O)N1CCN(CC(=O)Nc2ccccc2Cl)CC1` stands 16.4 µM (active); under `COc1cc(/C=C2/C(=O)NN(c3ccc(F)cc3)C2=O)cc([N+](=O)[O-])c1O`, “inactive”.
Under `COc1ccc(CC(NC(C)=O)C(=O)N2CCN(C(=O)Nc3cccc(Cl)c3)CC2)cc1OC` (stereo not drawn) stands “inactive”.
With `CC(C(=O)NCCc1ccc(S(N)(=O)=O)cc1)N1C(=O)CC(C)(C)Sc2ccccc21` (stereo not drawn), the Potency entry was “inactive”.
The result for `CC(C)[C@H](NC(=O)N1c2ccccc2NC(=O)[C@@H]1C(C)C)C(=O)N[C@H](C(=O)O)c1ccccc1` reads “inactive”.
On to `CC(C)(C)c1ccc(C(=O)NCC(c2ccco2)S(=O)(=O)c2ccc(F)cc2)cc1` (stereo not drawn), for which the Potency was 20.6 µM (active).
The result for `COc1cccc(-c2ccc3c(c2)S(=O)(=O)c2cccc(C(=O)O)c2C3=O)c1OC` reads “inactive”; that for `O=C(N/N=C\c1cccnc1)c1cc(-c2ccccc2)nc2c(Cl)cccc12`, 10.3 µM (active); that for `CCOc1ncccc1C(=O)NNC(=O)c1cccc(S(=O)(=O)Nc2ccccc2OC)c1`, “inactive”.
Under `Cc1cc(C(=O)CCC(=O)NNC(=O)c2ccccc2O)c(C)s1` stands “inactive”; under `COC(=O)c1c(NC(=O)c2ccc(Cl)c(Cl)c2)sc2c1CCCC2`, “inactive”.
Turning to `COc1ccccc1NC(=O)CN1C(=O)c2ccccc2Sc2ccc(C(=O)N3CCCC3)cc21`, the Potency entry is “inactive”.
The result for `COc1ccc(CCNC(=O)/C(C#N)=C2\N=C(NC(=O)c3cccs3)c3ccccc32)cc1` reads 10.3 µM (active).
As to `S=c1[nH]nc(-c2ccco2)n1/N=C/c1ccccc1`, the Potency result was “inactive”.
The result for `CC(NC(=S)Nc1ccc(OC(F)F)cc1)c1ccc(F)cc1` (stereo not drawn) reads 14.6 µM (active); that for `COCCCNC(=O)/C(C#N)=C/c1c(N2CCCCCC2)nc2ccccn2c1=O`, “inactive”; that for `O=S(=O)(NCc1ccccc1Br)c1ccccc1Br`, “inactive”.
The result for `COc1ccc(NS(=O)(=O)c2cc3c(cc2C)N(C(C)=O)CCO3)cc1` reads “inactive”.
The result for `CC(C)(C)NC(=O)NC(=O)COC(=O)Cc1ccc(Cl)cc1Cl` reads “inactive”.
With `NC(=O)NC(=O)CSc1nc2cc([N+](=O)[O-])ccc2n1-c1cccc(C(F)(F)F)c1`, the Potency was 10.3 µM (active).
The result for `S=C(NNC(=S)NC1CC2C=CC1C2)NC1CC2C=CC1C2` (stereo not drawn) reads “inactive”; that for `O=C(Nc1cccnc1)c1cc(Cl)ccc1Cl`, “inactive”; that for `COc1cccc(C=CC(=O)C=CC=Cc2ccccc2)c1`, 20.6 µM (active).
The result for `CCC(C(=O)NC(C)(C)C)n1c(-c2ccccc2)nc2ccccc21` (stereo not drawn) reads 20.6 µM (active); that for `Cc1ccc(S(=O)(=O)N2C[C@H]3C(=O)C[C@@H](c4cccc5ccccc45)N(S(=O)(=O)c4ccc(C)cc4)[C@H]3C[C@H]2c2ccc(Cl)cc2)cc1`, “inactive”.
Under `COc1ccc2c(c1)c(=O)c(S(=O)(=O)c1ccc(F)cc1)cn2CC(=O)Nc1ccc(C)cc1C` stands “inactive”; under `CCOC(=O)c1c(C)oc(C)c(C(=O)OCC)c1=O`, “inactive”; under `CCc1cccc(-n2nnc(-c3nsc(NC(=O)c4ccc(C)cc4)n3)c2C)c1`, 9.2 µM (active).
For the molecule `COc1ccc(S(=O)(=O)N(C)CC(=O)NCCCN2CCOCC2)cc1Cl`, the Potency result was “inactive”.
The result for `CCOC(=O)c1nnn(-c2nonc2-n2cccc2)c1CN1CCOCC1` reads “inactive”.
